# Screening results as filed in PubChem BioAssay.
# A selection: hits, their analogues and other compounds. The true share with any hit is near 2.3%.
# HTR2A ag: agonists of mouse serotonin 5-HT2A receptor (HTR2A); P35363; CHO-K1 mHTR2A beta-arrestin complementation, luminescence; percent of 30 µM serotonin response; activation, % at 7.6 µM; 360,000 tested, 0.66% active; AID 624169;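 active = activation above a run cutoff, the mean activation of all tested compounds plus 3 SD, cut at about 14% in these data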;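 note: 0% = plate median of compound wells and 100% = 30 µM serotonin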
# Granule exo inh: blocks lytic granule exocytosis | TALL-104 LAMP-1 surface exposure, flow cytometry; cells stimulated with thapsigargin and PMA | inhibition, % at 10 µM | 360,000 tested, 0.66% active | AID 651702;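 active = inhibition above about 55%, limit read from the data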
# ABHD5-PLIN5 inh: ABHD5-PLIN5 protein interaction inhibition; Q00G26+Q8WTS1; Split G. princeps luciferase complementation, luminescence, 4 h; inhibition, % at 4 µM; 360,000 tested, 0.78% active; AID 602281;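 active = inhibition above the mean inhibition across every tested compound plus 3 SD, cut at about 22% in these data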;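 note: 0% = DMSO only wells and the 100% control is not disclosed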
# NTR1 ag: NTR1 (human) agonism; 330,000 tested, 0.17% active; activation, % at 20 µM; P30989; NTR1-U2OS beta-arrestin-GFP spot imaging, agonist mode; AID 493036;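 active = activation at or above 40% of the spot to cytoplasm intensity ratio, with at least 20 cells analyzed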;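 note: 0% = DMSO without peptide and 100% = 100 nM NTR1 peptide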
# Target sequence (P30989 whole entry, looked up): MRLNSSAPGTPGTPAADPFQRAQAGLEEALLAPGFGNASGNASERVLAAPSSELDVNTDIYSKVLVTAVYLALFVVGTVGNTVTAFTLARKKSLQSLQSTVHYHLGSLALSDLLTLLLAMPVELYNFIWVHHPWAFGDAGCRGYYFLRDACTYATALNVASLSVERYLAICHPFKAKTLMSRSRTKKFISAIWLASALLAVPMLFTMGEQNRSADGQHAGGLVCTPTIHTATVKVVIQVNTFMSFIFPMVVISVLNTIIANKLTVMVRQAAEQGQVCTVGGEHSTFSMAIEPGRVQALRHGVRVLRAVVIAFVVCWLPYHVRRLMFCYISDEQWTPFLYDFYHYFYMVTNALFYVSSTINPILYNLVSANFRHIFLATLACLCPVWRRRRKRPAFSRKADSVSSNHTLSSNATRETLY
# Beta2AR agonist: human beta-2 adrenergic receptor agonism by FAP | 340,000 tested, 0.43% active | P07550 | AID 504454 | response, % (test concentration not listed) | Am2.2-beta2AR cells, FAP receptor internalization, flow cytometry;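 active = response above a set limit, near 3 SD of response in nonfluorescent compounds, cut at about 42% in these data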
# Starred values were filed as active, the others as inactive; . = no result shown; ! = a repeat was not active.
SMILES,HTR2A ag,Granule exo inh,ABHD5-PLIN5 inh,NTR1 ag,Beta2AR agonist
Nc1nc(SCC(=O)NC2CCCCC2)n[nH]1,-2.9,76.0*,-4.8,-1.2,-3.5
Cc1cccc(C(C)C)c1NC(=O)C(C)OC(=O)Cn1cnc2c1c(=O)n(C)c(=O)n2C (stereo not drawn),9.5,-3.3,-2.7,0.2,-0.1
C[C@@H]1CC=C[C@H]2[C@H]1C(=O)N(Cc1ccccc1)[C@H]2c1ccc(F)c(-c2ccc(N(C)C)cc2)c1,0.8,-7.3,-3.2,-2.2,20.0
O=[N+]([O-])c1ccc(Nc2nc(NC3CCCCC3)nc(N3CCCC3)n2)cc1,0.2,78.2*,4.8,4.7,6.6
CC1(C)CC(=O)C=C(c2ccc(COC(=O)C(c3ccccc3)c3ccccc3)cc2)C1=O,-0.7,-3.2,-5.2,.,.
O=C(O)CCc1ccc(-c2cccs2)o1,1.6,5.1,70.0*,0.5,1.6
O=C(CSc1nnc(-c2ccccn2)n1Cc1ccco1)c1ccc(-c2ccccc2)cc1,-7.3,5.6,57.4*,2.8,-4.0
O=C(COC(=O)Cc1ccc(F)cc1)NC1CCCC1,21.1*,-7.8,1.9,0.0,-4.5
CCNC(=S)Nc1ccc2c(c1)oc1ccccc12,5.1,59.4*,-5.6,6.0,4.8
CCOC(=O)C1(CCCc2ccccc2)CCN(C(=O)c2cnn(CC)c2)CC1,0.4,0.1,0.3,1.7,1.5
COc1cccc(Nc2nc(N)nc(CCl)n2)c1,2.5,68.2*,-32.4,0.2,-7.3
Cc1ccc2oc(=O)c3cc(C(=O)NCCCN4C(C)CCCC4C)sc3c2c1 (stereo not drawn),-9.3,-2.5,0.9,-1.8,15.1
Cc1cccc(Oc2nc3ccccn3c(=O)c2/C=C(\C#N)C(=O)NC2CCS(=O)(=O)C2)c1C (stereo not drawn),-0.9,67.7*,17.9,1.0,-8.7
O=C(COC(=O)c1ccc(F)cc1Cl)NC1CCCCCCC1,6.6,-0.3,-11.6,3.7,-6.7
CC(C)N1C(=O)N(c2cccc(Cl)c2)C(C)(O)CC1(C)C (stereo not drawn),3.2,8.3,10.4,-0.2,-2.4
Cc1ccc(C2/C(=C(/O)c3ccc(Br)cc3)C(=O)C(=O)N2Cc2ccco2)o1 (stereo not drawn),0.3,-0.1,22.9*,-0.7,-0.4
COC(=O)c1cccc(C23CC4(C2)[C@H](CN(Cc2ccc(C(F)(F)F)cc2)[C@@H]4c2ccccc2)C3c2ccc(Cl)nc2)c1 (stereo partly drawn),5.8,77.4*,-4.0,1.3,-1.0
Cc1nn(-c2ccc(Cl)cc2)c(Cl)c1/C=C(\C#N)C(N)=O,-0.8,-2.8,5.4,2.5,5.3
CCOc1ccc(NC(=S)N(CCc2c(C)[nH]c3ccc(C)cc23)Cc2ccco2)cc1,5.7,1.2,-2.4,5.0,-5.5
CC1CCC(N2CCN(c3ncccn3)CC2)C1 (stereo not drawn),-2.2,-3.6,5.2,-0.1,0.6
NC(=O)c1nsc(C(=O)N(c2ccccc2F)C(C(=O)NCc2ccccc2)c2ccc(O)cc2)c1N (stereo not drawn),13.8,39.4,15.4,0.1,5.7
Cc1ccc2cc(CN(CCCN(C)C)C(=S)NCc3ccccc3)c(=O)[nH]c2c1C,-1.0,38.2,23.0*,7.0,32.7
CC(=O)NC(c1cccc([N+](=O)[O-])c1)c1ccc2cccnc2c1O (stereo not drawn),-6.4,1.5,0.9,3.0,-2.8
O=C1C2C3C=CC(O3)C2C(=O)N1CC(O)c1ccccc1 (stereo not drawn),1.9,63.1*,6.0,-0.9,5.8
Cc1ccc(N2C(=O)N(CC(=O)N3c4ccccc4CC3C)C(=O)C2C)cc1 (stereo not drawn),5.1,2.7,2.2,-1.1,-0.4
SMILES,HTR2A ag,Granule exo inh,ABHD5-PLIN5 inh,NTR1 ag,Beta2AR agonist
CCCC(C(=O)NCCC(C)C)N(Cc1ccccc1)C(=O)c1snc(C(N)=O)c1N (stereo not drawn),-3.7,18.8,1.8,4.3,-7.6
O=C1/C(=C/c2ccncc2)SC(=S)N1Nc1ccccc1,0.9,61.1*,-15.4,5.4,7.3
COCCCn1c(SCC(=O)O)nc2cc(OC)c(OC)cc2c1=N,4.8,-0.5,-0.2,-0.7,-3.9
COC(=O)Cn1c(=NC(=O)c2cc(-c3cccs3)nc3ccccc23)sc2cc(S(N)(=O)=O)ccc21,1.8,19.5,25.8*,5.0,6.1
Cc1cccc(N(C(=O)c2snc(C(N)=O)c2N)C(C(=O)NCC2CCCO2)c2ccc(N(C)C)cc2)c1 (stereo not drawn),-2.3,97.1*,0.1,-0.1,-1.4
CN(CCOc1ccc(-c2ccn(S(=O)(=O)c3c(Cl)cccc3Cl)n2)cc1)c1ccccn1,1.2,28.6,1.0,-1.9,-1.9
O=[N+]([O-])c1cc(S(=O)(=O)Oc2ccccc2)ccc1Cl,-4.6,80.2*,3.6,.,40.8
CC(=O)Nc1cccc(C(=O)/C=C/c2ccco2)c1,-5.4,5.5,28.5*,-1.7,-4.1
COc1ccc(/C=C/C(=O)c2ccccc2)cc1COc1ccc(F)cc1,-2.0,-2.8,22.4*,3.0,19.3
Cc1nonc1C1CCCN1Cc1nc(-c2ccccc2Cl)oc1C (stereo not drawn),-2.1,-2.1,-9.3,0.3,-7.8
O=C1ON=C(c2cccc([N+](=O)[O-])c2)/C1=C/c1ccc(O)cc1,2.9,8.6,1.7,37.9,53.1*
Cc1ccc(S(=O)(=O)/N=C2/C=C(Sc3ncn[nH]3)C(=O)c3ccccc32)cc1,19.5*,108.2*,40.2*,.,85.4*
CN(C)c1ccc(C=C2SC(=S)N(Cc3ccco3)C2=O)cc1,-3.8,104.6*,8.6,.,.
Cc1cccc(NC(=O)CCN2CCC(C)CC2)c1,-2.6,0.3,0.3,2.0,-5.9
Cc1ccc(/C=C2/C(=O)N(c3ccccc3)C(=S)N2C)o1,-1.1,82.9*,9.2,12.2,-3.3
Cc1nc2sc3c(=O)[nH]nnc3c2c(C)c1Br,-1.4,2.7,1.3,1.1,12.8
Cc1ccccc1N(C(=O)c1snc(C(N)=O)c1N)C(C(=O)NCc1ccccc1)c1ccc(O)cc1 (stereo not drawn),-0.8,63.6*,-7.9,2.1,-1.0
O=C(c1ccccc1)c1ccc2nc(-c3ccco3)c(-c3ccco3)nc2c1,-0.6,13.7,28.6*,5.9,8.6
Cc1c(C(=O)Nc2ccccc2N2CCN(C)CC2)oc2ccc(F)cc12,-13.4,3.6,22.0*,0.8,9.9
O=C1C(CO)C(CO)C(CO)C1CO (stereo not drawn),3.2,69.1*,0.6,.,1.4
CSCCC(NC(=O)c1ccccc1Cl)C(=O)N1CCN(c2ccccn2)CC1 (stereo not drawn),1.0,1.8,1.7,0.5,-6.6
CN(C)CCN(C(=O)CCS(=O)(=O)c1ccccc1)c1nc2cc3c(cc2s1)OCO3,-5.1,-0.7,5.8,0.1,7.2
Cc1cc(C)cc(C(=O)NCC(=O)OCC(=O)N2CCN(S(=O)(=O)c3ccc4ccccc4c3)CC2)c1,2.5,-4.4,8.0,2.1,0.1
Cc1ccccc1OCCOC(=O)c1c(-c2ccccc2)noc1C,-0.7,94.5*,-1.0,2.1,-14.2
COc1ccc(C)cc1NS(=O)(=O)c1ccc(NC(=O)CN(c2cc([N+](=O)[O-])ccc2C)S(C)(=O)=O)cc1,-5.0,7.0,21.2,5.4,1.9
